# Reference: PubChem BioAssay AID1671192 (National Center for Advancing Translational Sciences (NCATS), 2021)
# Results filed as inconclusive are left out. Active and inactive are the calls of the source. Calls follow the shape of the dose curve; as a rule, active = well fitted curve in the direction sought with a large enough effect; inconclusive = small, poorly fitted or top-dose-only effect, or another doubt; inactive = no such curve, though single readings can be large or run the other way.
# Molecular target: Polyunsaturated fatty acid lipoxygenase ALOX15 (Homo sapiens) (UniProt P16050)
# Experiment: Counterscreen qHTS for inhibitors of human arachidonate 12S-lipoxygenase (ALOX12): ALOX15 Assay; also: 0% is about no effect
# Settings: purified ALOX15 enzyme activity; series mostly up to 110 µM; activity change, negative = inhibition: at the top concentration
# Outline: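 Purified human ALOX15 (15hLO-1) at 40 nM in 25 mM HEPES, 0.01% Triton X-100, pH 7.5, preincubated with compound 15 min at RT. Then 50 uM arachidonic acid for 30 min; hydroperoxide detected by Fe-xylenol orange as the 573/405 nm absorbance ratio.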
# Polyunsaturated fatty acid lipoxygenase ALOX15 (Homo sapiens), sequence (P16050 whole entry, looked up): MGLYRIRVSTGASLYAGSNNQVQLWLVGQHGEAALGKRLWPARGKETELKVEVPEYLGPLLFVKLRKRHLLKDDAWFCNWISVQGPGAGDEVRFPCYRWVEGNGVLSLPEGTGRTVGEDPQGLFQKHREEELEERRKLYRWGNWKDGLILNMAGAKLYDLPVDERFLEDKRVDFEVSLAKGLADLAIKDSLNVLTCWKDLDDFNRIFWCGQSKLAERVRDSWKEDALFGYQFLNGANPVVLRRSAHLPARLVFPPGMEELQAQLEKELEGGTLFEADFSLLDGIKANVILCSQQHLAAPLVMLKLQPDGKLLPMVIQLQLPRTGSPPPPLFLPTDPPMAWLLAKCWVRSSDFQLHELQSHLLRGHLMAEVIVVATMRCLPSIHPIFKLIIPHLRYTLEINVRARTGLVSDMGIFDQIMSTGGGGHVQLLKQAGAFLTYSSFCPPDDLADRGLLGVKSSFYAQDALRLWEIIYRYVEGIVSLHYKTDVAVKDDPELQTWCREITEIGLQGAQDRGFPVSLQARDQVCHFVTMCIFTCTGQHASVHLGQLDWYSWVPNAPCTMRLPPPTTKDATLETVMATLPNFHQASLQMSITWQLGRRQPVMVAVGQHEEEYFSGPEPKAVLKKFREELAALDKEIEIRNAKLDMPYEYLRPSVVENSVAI
row,Compound,"activity change, negative = inhibition"
1,NCC(C1CCCCC1)N1CCCC1 (stereo not drawn),-15.9% [at 233 µM] (inactive)
2,CC(CCc1ccccc1)Nc1ncnc2c1CN(C1CCNC1)C(=O)CN2C (stereo not drawn),-15.6% (inactive)
3,C[S+](=O)([O-])N1CC2ON=C(C(=O)NCCc3ccc(Cl)cc3)C2C1 (stereo not drawn),-3.95% (inactive)
4,O=C1NCc2ccccc2CC12CCN(Cc1cccc(OC(F)(F)F)c1)C2 (stereo not drawn),3% (inactive)
5,NCC(=O)N1CCC2(CC1)CN(C(=O)c1ccc(Cl)cc1)CCO2,14.2% (inactive)
6,Cc1ccc(-c2ccccc2CN)c(C)c1,-18.6% [at 146 µM] (inactive)
7,COc1ccccc1C(=O)N1CCC(N2Cc3ccccc3C2=O)CC1,-0.704% [at 146 µM] (inactive)
8,Cn1nc(C2CCCN2)c2c(C(=O)NCc3ccc(F)cc3)cc(C3CC3)nc21 (stereo not drawn),-22.9% (inactive)
9,CCC(=O)N1Cc2ccccc2CC2(CCCCN2CC2CCOCC2)C1 (stereo not drawn),15.2% (inactive)
10,O=C1c2ccccc2CN1C1CCN(Cc2ccc(C(F)(F)F)cc2)CC1,-7.82% (inactive)
11,N#Cc1cccc(CN2CCCC(c3nc4ccc(F)cc4c(=O)[nH]3)C2)c1 (stereo not drawn),-27% (inactive)
12,CN1CC(=O)N(C2CCNC2)Cc2c(NCC3CCCCC3)ncnc21 (stereo not drawn),-16.9% (inactive)
13,COc1cccc(-c2ccc(CN)cc2)c1,-1.18% [at 146 µM] (inactive)
14,NCc1cccc(-c2cncnc2)c1,-18.5% [at 146 µM] (inactive)
15,CN1CC(=O)N(C2CCCNCC2)Cc2c(NCC(C)(C)C)ncnc21 (stereo not drawn),12.5% (inactive)
16,Cn1nc(C2CCNC2)c2c(C(=O)NC3CC3)cc(C3CC3)nc21 (stereo not drawn),-0.11% [at 146 µM] (inactive)
17,CNCc1ccc(F)cc1,-9.69% [at 233 µM] (inactive)
18,NCc1ccccc1-c1cc(C(F)(F)F)ccc1Cl,-8.37% [at 146 µM] (inactive)
19,CC(C)C(=O)N1CCCC2(Cc3ccccc3CN2[S+](=O)([O-])c2ccccc2)C1 (stereo not drawn),-13.4% (inactive)

row,Compound,"activity change, negative = inhibition"
1,Cc1cccc(CN2CCCC23Cc2ccccc2CNC3=O)c1 (stereo not drawn),-11% [at 146 µM] (inactive)
2,CC(=O)NC1CC2(CCN(C(=O)Cc3c(C)noc3C)CC2)Oc2ccccc21 (stereo not drawn),-16.5% (inactive)
3,O=C(N1CCOCC1)N1CCC(c2nnc3n2CCNC3)CC1,2.12% (inactive)
4,CN1CC(=O)N(c2ccccc2F)Cc2c(NC3CCNCC3)ncnc21,-20.5% (inactive)
5,COc1ccc(C(=O)N2CC(Oc3ccc4c(c3)OCO4)C2)cc1,10.5% [at 146 µM] (inactive)
6,CN1CCC(C(=O)N2Cc3ccccc3OC3(CCN(C(=O)N(C)C)CC3)C2)CC1,-19.9% (inactive)
7,COc1ccc(C(=O)N2CCc3nc(C4CC4)nc(-c4ccc(OC)cc4)c3C2)cc1,-11.3% (inactive)
8,Cc1noc(C)c1C(=O)N1Cc2ccccc2CC2(CCCN(CC3CCNC3)C2)C1 (stereo not drawn),-7.51% (inactive)
9,O=C1NCc2ccccc2CC12CCCN2Cc1ccc(Cl)s1 (stereo not drawn),-26.2% [at 146 µM] (inactive)
10,COc1cccc([S+](=O)([O-])N2CCn3c(nn(-c4ccc(Cl)cc4)c3=O)C2)c1,4.67% (inactive)
11,CC(=O)N1CCN(c2ncnc3c2CN(C2CCCNCC2)C(=O)CN3C)CC1 (stereo not drawn),-3.89% (inactive)
12,COc1cccc([S+](=O)([O-])N2CC(Oc3ccc(F)c(F)c3)C2)c1,8.83% (inactive)
13,O=C(c1ccc(C(F)(F)F)cc1)N1CC(Oc2ccc3c(c2)OCO3)C1,-14.9% (inactive)
14,COCCNc1nc2c([S+](=O)([O-])c3cc(OC)ccc3OC)nnn2c2ccccc12,4.89% (inactive)
15,O=C(c1cc(C2CC2)nc2onc(C3CCCN3)c12)N1CCOCC1 (stereo not drawn),-29.9% (inactive)
16,CCc1ccc(CN2CCC3(Cc4ccccc4CNC3=O)C2)s1 (stereo not drawn),-17.1% [at 146 µM] (inactive)
17,COc1ccc(N2CC3CCC(C2)N3Cc2ccc(C#N)cc2)cc1,-3.16% [at 146 µM] (inactive)
18,c1cc(NCCN2CCCC2)ccn1,-9.88% [at 233 µM] (inactive)
19,NC(C(=O)N1CCC2(CC1)CN(C(=O)Cc1cccc(Cl)c1)CCO2)c1ccccc1 (stereo not drawn),-18.6% (inactive)
